Laboratory results taken from PubChem BioAssay (EPA / NIEHS).
Where “and” joins values, the source holds several entries; their conditions need not be identical. Identical values can stand only once. Some structures have more than one record in an assay (separate samples or runs), and their calls can disagree. Calls of active or inactive are those of the source. Rule for the calls: active = hit-call score of the fitted dose curve at least 0.9, where 1 is the maximum; inactive = score below 0.9.

Read-out: sulfotransferase 2A1 (SULT2A1), SULT2A1 (gene 6822)
Assay: LTEA_HepaRG_SULT2A1: Life Technologies and Expression Analysis (LTEA) Assay for sulfotransferase 2A1 (SULT2A1) using HepaRG (AID 2283531)
Settings: mRNA level, 48 h; actives raise or lower the signal
Procedure, shortened: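 Gene-expression endpoint in a human liver cell line: SULT2A1 mRNA change after 48 h chemical treatment, curves fitted in both directions relative to 0.5% DMSO vehicle. Concentrations spanned eight half-log steps from 100 uM.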

| Structure (SMILES) | AC50 | outcome |
| --- | --- | --- |
| CC1(c2ccc(Oc3ccccc3)cc2)OC(=O)N(Nc2ccccc2)C1=O (stereo not given) | 32.5 µM (active) |  |
| CC(C)N(C(=O)COc1nnc(C(F)(F)F)s1)c1ccc(F)cc1 | 13.8 µM (active) |  |
| O=S(=O)(O)C(F)(F)C(F)(F)C(F)(F)C(F)(F)C(F)(F)C(F)(F)C(F)(F)C(F)(F)F | 7.51 µM (active) and 83 µM (active) and 85.1 µM (active) | inactive |
| CCOCN(C(=O)CCl)c1c(C)cccc1CC | 83.8 µM (active) |  |
| CC(C)(C)C(O)C(Oc1ccc(Cl)cc1)n1cncn1 (stereo not given) |  | inactive |
| Oc1ccc(Cl)cc1Cc1ccccc1 |  | inactive |
| CCN(CC)C(=O)SCc1ccc(Cl)cc1 |  | inactive |
| CCC(C)(C)C(=O)OC1=C(c2ccc(Cl)cc2Cl)C(=O)OC12CCCCC2 |  | inactive |
| O=S1OCC2C(CO1)C1(Cl)C(Cl)=C(Cl)C2(Cl)C1(Cl)Cl (stereo not given) | 91.7 µM (active) |  |
| CNC(=O)Oc1ccccc1OC(C)C |  | inactive |
| Oc1cc(Cl)ccc1Oc1ccc(Cl)cc1Cl |  | inactive |
| CC1(C)C(C=C(Cl)Cl)C1C(=O)OC(C#N)c1ccc(F)c(Oc2ccccc2)c1 (stereo not given) | 50 µM (active) |  |
| CCC(C)Nc1c([N+](=O)[O-])cc(C(C)(C)C)cc1[N+](=O)[O-] (stereo not given) |  | inactive |
| COP(=S)(OC)Oc1ccc(SC)c(C)c1 |  | inactive |
| CCOC1Oc2ccc(OS(C)(=O)=O)cc2C1(C)C (stereo not given) | 83.5 µM (active) |  |
| N#Cc1c(Cl)c(Cl)c(Cl)c(C#N)c1Cl |  | inactive |
| O=[N+]([O-])/N=C1\NCCN1Cc1ccc(Cl)nc1 | 31.8 µM (active) |  |
| C[C@H]1[C@H](c2ccc(Cl)cc2)SC(=O)N1C(=O)NC1CCCCC1 | 93.4 µM (active) |  |
| CN1CSC(=S)N(C)C1 |  | inactive |
| COP(=S)(OC)Oc1ccc([N+](=O)[O-])cc1 |  | inactive |
| O=C1c2ccccc2C(=O)N1SC(Cl)(Cl)Cl |  | inactive |
| C#CCN1C(=O)COc2cc(F)c(N3C(=O)C4=C(CCCC4)C3=O)cc21 |  | inactive |

Read-out: Transforming Growth Factor (TGFA), TGFA (gene 7039)
Assay: LTEA_HepaRG_TGFA: Life Technologies and Expression Analysis (LTEA) Assay for Transforming Growth Factor (TGFA) using HepaRG (AID 2283532)
Settings: mRNA level, 48 h; actives raise or lower the signal
Procedure, shortened: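 Differentiated human HepaRG cells, plated 48 h then switched to serum-free induction medium, were exposed in duplicate for 48 h to 8-point half-log series from 100 uM in 0.5% DMSO. TGFA mRNA measured by qRT-PCR, normalized to ACTB/GAPDH/POLR2A, bidirectional fit versus DMSO.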

| Structure (SMILES) | AC50 | outcome |
| --- | --- | --- |
| CC1(c2ccc(Oc3ccccc3)cc2)OC(=O)N(Nc2ccccc2)C1=O (stereo not given) | 8.82 µM (active) |  |
| CC(C)N(C(=O)COc1nnc(C(F)(F)F)s1)c1ccc(F)cc1 |  | inactive |
| O=S(=O)(O)C(F)(F)C(F)(F)C(F)(F)C(F)(F)C(F)(F)C(F)(F)C(F)(F)C(F)(F)F | 50 µM (active) and 16.7 µM (active) and 48 µM (active) |  |
| CCOCN(C(=O)CCl)c1c(C)cccc1CC |  | inactive |
| CC(C)(C)C(O)C(Oc1ccc(Cl)cc1)n1cncn1 (stereo not given) |  | inactive |
| Oc1ccc(Cl)cc1Cc1ccccc1 |  | inactive |
| CCN(CC)C(=O)SCc1ccc(Cl)cc1 |  | inactive |
| CCC(C)(C)C(=O)OC1=C(c2ccc(Cl)cc2Cl)C(=O)OC12CCCCC2 |  | inactive |
| O=S1OCC2C(CO1)C1(Cl)C(Cl)=C(Cl)C2(Cl)C1(Cl)Cl (stereo not given) |  | inactive |
| CNC(=O)Oc1ccccc1OC(C)C |  | inactive |
| Oc1cc(Cl)ccc1Oc1ccc(Cl)cc1Cl |  | inactive |
| CC1(C)C(C=C(Cl)Cl)C1C(=O)OC(C#N)c1ccc(F)c(Oc2ccccc2)c1 (stereo not given) |  | inactive |
| CCC(C)Nc1c([N+](=O)[O-])cc(C(C)(C)C)cc1[N+](=O)[O-] (stereo not given) |  | inactive |
| COP(=S)(OC)Oc1ccc(SC)c(C)c1 |  | inactive |
| CCOC1Oc2ccc(OS(C)(=O)=O)cc2C1(C)C (stereo not given) | 90.8 µM (active) |  |
| N#Cc1c(Cl)c(Cl)c(Cl)c(C#N)c1Cl |  | inactive |
| O=[N+]([O-])/N=C1\NCCN1Cc1ccc(Cl)nc1 |  | inactive |
| C[C@H]1[C@H](c2ccc(Cl)cc2)SC(=O)N1C(=O)NC1CCCCC1 | 69.5 µM (active) |  |
| CN1CSC(=S)N(C)C1 |  | inactive |
| COP(=S)(OC)Oc1ccc([N+](=O)[O-])cc1 |  | inactive |
| O=C1c2ccccc2C(=O)N1SC(Cl)(Cl)Cl |  | inactive |
| C#CCN1C(=O)COc2cc(F)c(N3C(=O)C4=C(CCCC4)C3=O)cc21 |  | inactive |
